LMP1 NFkB inh: EBV LMP1-driven NF-kappaB luciferase reporter inhibitors, primary screen, cell-based, luminescence, single point; LMP1-induced NF-kappaB luciferase reporter cells; inhibition, % at 12.5 µM; 0.69% of 350,000 active; AID 504558, 2011; in the data active means inhibition above about 41%;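 further: 0% = neutral control wells and 100% = reference inhibitor control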
HIF-2a block: HIF-2a reporter inhibitors, primary screen, luminescence, 786-0 RCC cells. AID 624352, 2012. 0.72% of 360,000 active. inhibition, % at 18.8 µM. 786-0 RCC cells HIF-2a reporter, luciferase luminescence, overnight;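 active means inhibition of the luminescence signal of 40% or more relative to plate controls, in a single-dose primary screen at 18.75 µM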
Shn3 inh set2: reduction of Shn3 3'UTR firefly luciferase signal, primary screen, Schnurri-3 inhibitor project, cell-based, Clone20 osteoblasts, set 2; 0.52% of 360,000 active; inhibition, % at 12.5 µM; AID 588674, 2011; Clone20 osteoblast Shn3 3'UTR firefly luciferase, 24 h;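 active means mean inhibition of at least 75% with every replicate also reaching 75%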;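 further: 0% = median of neutral control wells and 100% = pilot-screen positive control compound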
CF NFkB inh: inhibitors of PAF-induced NF-kB signaling, primary screen, cell-based, GFP fluorescence, uHTS; KKLEB NF-kB-GFP reporter, GFP fluorescence overnight; 0.86% of 360,000 active; inhibition, % at 5 µM;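 active means at least 50% inhibition at 5 µM, scaled per plate between neutral and stimulator controls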;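 further: PAF is a Pseudomonas aeruginosa culture filtrate used as stimulus; plate controls were PAF-stimulated DMSO wells for no effect and unstimulated DMSO wells for full effect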
Peg3 promoter: Peg3 promoter-driven luciferase inhibitors, primary screen, cell-based, HeLa, luciferase luminescence; HeLa PEG-Prom luciferase reporter, overnight; inhibition, % at 20 µM; 1.7% of 360,000 active;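 active means inhibition of at least 50% at 20 µM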
KKLEB cytotox: cytotoxicity in KKLEB CF airway cells, primary screen, cytotoxicity control for CF NF-kB inhibitor project, cell-based, uHTS, fluorescence assay plates; 0.36% of 360,000 active; KKLEB CF airway cells viability, ATPlite luminescence, overnight; active compounds read low; cells stimulated with P. aeruginosa culture filtrate; activity change (cytotoxicity), % at 5 µM;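 active means corrected activity change at or below -50% at 5 µM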
Mdm2-MdmX confirm: retested Mdm2-MdmX interaction blockers, confirmation, cell-based, luminescence, single concentration, set 2; shares compounds with HIF-2a block; SaOS-2 split-luciferase Mdm2/MdmX complementation; inhibition, % at 8 µM; 99% of 740 active;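 active means mean inhibition of the luminescence signal across two replicates at or above 26 percent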
Target sequence (O15151 whole entry, looked up): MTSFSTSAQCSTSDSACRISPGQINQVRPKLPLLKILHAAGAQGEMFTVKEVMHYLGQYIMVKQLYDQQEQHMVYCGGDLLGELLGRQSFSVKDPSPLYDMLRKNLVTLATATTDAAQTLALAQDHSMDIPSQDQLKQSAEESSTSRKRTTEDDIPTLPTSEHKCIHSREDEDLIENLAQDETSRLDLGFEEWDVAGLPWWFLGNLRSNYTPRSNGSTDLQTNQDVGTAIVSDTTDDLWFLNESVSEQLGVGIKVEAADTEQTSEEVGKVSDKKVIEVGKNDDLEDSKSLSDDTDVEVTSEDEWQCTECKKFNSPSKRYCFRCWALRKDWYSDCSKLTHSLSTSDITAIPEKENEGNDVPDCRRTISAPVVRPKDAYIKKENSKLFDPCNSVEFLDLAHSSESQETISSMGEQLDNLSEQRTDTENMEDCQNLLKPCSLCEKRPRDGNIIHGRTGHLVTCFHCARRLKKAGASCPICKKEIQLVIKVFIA
Target sequence (Q00987 whole entry, looked up): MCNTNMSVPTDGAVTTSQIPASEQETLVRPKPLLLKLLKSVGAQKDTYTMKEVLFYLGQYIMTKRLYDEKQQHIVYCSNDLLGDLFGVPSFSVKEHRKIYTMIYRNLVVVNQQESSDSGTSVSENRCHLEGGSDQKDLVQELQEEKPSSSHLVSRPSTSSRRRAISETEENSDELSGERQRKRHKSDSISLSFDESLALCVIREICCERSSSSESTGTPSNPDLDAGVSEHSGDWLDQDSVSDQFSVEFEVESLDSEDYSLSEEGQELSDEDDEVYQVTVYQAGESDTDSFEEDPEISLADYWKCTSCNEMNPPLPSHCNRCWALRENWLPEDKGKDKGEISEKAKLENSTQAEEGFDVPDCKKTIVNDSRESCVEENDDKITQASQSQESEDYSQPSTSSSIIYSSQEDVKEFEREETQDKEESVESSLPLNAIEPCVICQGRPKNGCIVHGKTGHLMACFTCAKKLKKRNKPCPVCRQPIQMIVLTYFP
HIF-2a inh conf: HIF-2a reporter inhibitor retest, confirmation, luminescence, 786-0 RCC cells; shares compounds with HIF-2a block; HIF-2a luciferase reporter luminescence, overnight; inhibition, % at 18.8 µM; 56% of 1,800 active;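 active means mean inhibition across four replicates of at least 40 percent at the single tested concentration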
HIF-1a cs: HIF-1a luciferase reporter signal reduction – MiaPaCa-2 cells, single concentration, counter-screen for HIF-2a inhibitor project, confirmation. inhibition, % at 18.8 µM. MiaPaCa-2 HIF-1a luciferase reporter, desferoxamine, overnight. 72% of 1,800 active. AID 651589, 2012. shares compounds with HIF-2a block;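 active means mean inhibition of the reporter signal across four replicates at the single tested dose of 50% or more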
Numbers without * were called inactive. Only some compounds are listed: those with a hit (about 2.9% of all), similar ones and a draw of the others.

How did O=C1C=CC(=O)N1c1ccccc1N1C(=O)C=CC1=O do in these assays?
LMP1 NFkB inh: -25.6; HIF-2a block: 76.6*; Shn3 inh set2: 94.3*; CF NFkB inh: 60.8*; Peg3 promoter: 96.8*; KKLEB cytotox: -15.3; HIF-2a inh conf: 55.5*; HIF-1a cs: -1.6

Results for Cc1noc(/C=C/c2ccccn2)c1[N+](=O)[O-] ?
LMP1 NFkB inh: 22.9; HIF-2a block: 72.7*; Shn3 inh set2: -53.9; CF NFkB inh: 5.0; Peg3 promoter: 26.4; KKLEB cytotox: -10.7; HIF-2a inh conf: 86.5*; HIF-1a cs: 106.4*

What do the screens show for `Cc1ccc(NC2=C/C(=N\S(=O)(=O)c3cccs3)c3ccccc3C2=O)c(C)c1`?
LMP1 NFkB inh: 95.0*; HIF-2a block: 70.6*; Shn3 inh set2: 98.0*; CF NFkB inh: 96.0*; Peg3 promoter: 110.9*; KKLEB cytotox: -101.5*; Mdm2-MdmX confirm: 100.7*

What do the screens show for `N#C/C(=C\C=C\c1ccccc1[N+](=O)[O-])C(=O)NCc1ccccc1`?
LMP1 NFkB inh: -82.1; HIF-2a block: 80.7*; Shn3 inh set2: -18.5; CF NFkB inh: -35.3; Peg3 promoter: 104.6*; KKLEB cytotox: -2.0; HIF-2a inh conf: 61.0*; HIF-1a cs: 102.1*

How did Oc1ccc(N=Nc2ccc3c(c2)OCCO3)c2cccnc12 do in these assays?
LMP1 NFkB inh: 60.0*; HIF-2a block: 26.1; Shn3 inh set2: 93.4*; CF NFkB inh: -2.6; Peg3 promoter: -6.3; KKLEB cytotox: -2.8; Mdm2-MdmX confirm: 88.7*

How did COc1ccc(C2CC(c3cccs3)=NN2C(=O)CCl)cc1OC (stereo unspecified) do in these assays?
LMP1 NFkB inh: -5.5; HIF-2a block: 3.1; Shn3 inh set2: 49.4; CF NFkB inh: 36.1; Peg3 promoter: 103.1*; KKLEB cytotox: -10.7; Mdm2-MdmX confirm: 95.8*

What do the screens show for `O=[N+]([O-])c1cccc(NC(=S)N2CCc3ccccc32)c1`?
LMP1 NFkB inh: -1.5; HIF-2a block: -113.1; Shn3 inh set2: -6.6; CF NFkB inh: -2.1; Peg3 promoter: -109.0; KKLEB cytotox: 0.3

What do the screens show for `O=C(Nc1cccc(NC(=O)c2cc([N+](=O)[O-])ccc2Cl)n1)c1cc([N+](=O)[O-])ccc1Cl`?
LMP1 NFkB inh: -288.8; HIF-2a block: 83.7*; Shn3 inh set2: 43.3; CF NFkB inh: -6.4; Peg3 promoter: 92.8*; KKLEB cytotox: -13.3; Mdm2-MdmX confirm: 100.5*; HIF-2a inh conf: 25.3; HIF-1a cs: 102.2*

What do the screens show for `COc1ccc(/C=N/Nc2cc(C)nc3ccc(OC)cc23)c(OC)c1`?
LMP1 NFkB inh: 70.2*; HIF-2a block: 91.7*; Shn3 inh set2: 96.3*; CF NFkB inh: -105.3; Peg3 promoter: 106.6*; KKLEB cytotox: -11.4; Mdm2-MdmX confirm: 103.2*

What do the screens show for `CCOC(=O)c1c(NC(=O)c2c(-c3ccccc3)noc2C)sc(C)c1-c1ccccc1`?
LMP1 NFkB inh: 20.7; HIF-2a block: -13.3; Shn3 inh set2: 80.9; CF NFkB inh: -3.4; Peg3 promoter: 5.1; KKLEB cytotox: 0.1; Mdm2-MdmX confirm: 102.5*

How did NC(Cc1ccc(Cl)cc1)c1csc(NC(=O)NCC2CCCCC2)n1 (stereo unspecified) do in these assays?
HIF-2a block: 61.4*; Shn3 inh set2: 84.2*; CF NFkB inh: 22.4; Peg3 promoter: 92.5*; KKLEB cytotox: -16.7; HIF-2a inh conf: -23.4; HIF-1a cs: 101.0*

Results for CC(=O)Nc1ccc(Oc2sc(C(=O)c3ccccc3)c(N)c2C#N)cc1 ?
LMP1 NFkB inh: 16.3; HIF-2a block: 54.3*; Shn3 inh set2: 15.0; CF NFkB inh: 40.9; Peg3 promoter: 29.1; KKLEB cytotox: -33.5; HIF-2a inh conf: 43.0*; HIF-1a cs: 9.0

What do the screens show for `COc1ccc(OC)c(S(=O)(=O)N2CCN(c3ccccc3)CC2)c1`?
LMP1 NFkB inh: -20.9; HIF-2a block: 9.1; Shn3 inh set2: 5.6; CF NFkB inh: -11.9; Peg3 promoter: 17.3; KKLEB cytotox: 12.8

How did CCc1ccc(S(=O)(=O)ON2C(=O)c3ccccc3C2=O)cc1 do in these assays?
LMP1 NFkB inh: -1.6; HIF-2a block: 46.1*; Shn3 inh set2: 45.8; CF NFkB inh: 2.9; Peg3 promoter: 51.3*; KKLEB cytotox: 9.5; HIF-2a inh conf: 51.0*; HIF-1a cs: -3.5

What do the screens show for `O=[N+]([O-])c1cc(S(=O)(=O)N2CCCCCC2)ccc1Cl`?
LMP1 NFkB inh: -3.7; HIF-2a block: 40.5*; Shn3 inh set2: 0.3; CF NFkB inh: -11.5; Peg3 promoter: 69.2*; KKLEB cytotox: -2.9; HIF-2a inh conf: 29.0; HIF-1a cs: 68.3*

Results for O=C(NCc1ccc(Cl)cc1)C(=O)NCC1OCCCN1S(=O)(=O)c1cccs1 (stereo unspecified) ?
LMP1 NFkB inh: -4.5; HIF-2a block: 21.0; Shn3 inh set2: 17.8; CF NFkB inh: -3.9; Peg3 promoter: 26.6; KKLEB cytotox: 8.6

What do the screens show for `COc1ccc2nc(-c3ccc(N)cc3)[nH]c2c1`?
LMP1 NFkB inh: 16.3; HIF-2a block: 69.6*; Shn3 inh set2: 23.2; CF NFkB inh: -22.2; Peg3 promoter: -116.8; KKLEB cytotox: 6.5; HIF-2a inh conf: 79.9*; HIF-1a cs: 17.0

Results for Cc1cc(C)c(S(C)(=O)=O)c(N(C)N)n1 ?
LMP1 NFkB inh: -4.5; HIF-2a block: 5.2; Shn3 inh set2: -25.6; CF NFkB inh: -5.3; Peg3 promoter: -1.9; KKLEB cytotox: -4.6

What do the screens show for `COc1cc(-c2cc(C(=O)NCc3ccco3)c3ccccc3n2)cc(OC)c1OC`?
LMP1 NFkB inh: 10.0; HIF-2a block: 5.3; Shn3 inh set2: 13.0; CF NFkB inh: -20.6; Peg3 promoter: 29.0; KKLEB cytotox: -4.8
